Bioassay records deposited in PubChem by National Center for Advancing Translational Sciences (NCATS).
HT1080-NT tox: qHTS for induction of synthetic lethality in tumor cells producing 2HG: qHTS for the HT-1080-NT fibrosarcoma cell line. AID 686970, 2013. Potency, µM (titrated, usually from 46.1 µM), for the others: at the top dose activity, negative = less viability, usual class: cytotoxic. HT-1080-NT fibrosarcoma viability, CellTiter-Glo ATP luminescence, 48 h. actives 1.6% (n = 360,000);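 also: NT is the 2HG producing partner of a matched IDH1 knockdown line; 0% = DMSO-treated cells and -100% = media-only wells without cells; nearly all actives have a fitted effect of over 55% in size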
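Fibrosarcoma NT cells, 750 per well in 5% FBS RPMI, were exposed to compound for 48 hours. Viability: CellTiter-Glo luminescence.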
HT1080 IDH1KD tx: qHTS for induction of synthetic lethality in tumor cells producing 2HG: qHTS for the HT-1080-IDH1KD cell line | HT-1080 IDH1 knockdown viability, ATP luminescence, 48 h | Potency, µM (series often up to 46.1 µM), without a hit: top-dose activity, negative = toxicity, hits mostly cytotoxic | actives 2% (n = 360,000);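 also: 0% = DMSO wells and -100% = cell-free medium wells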
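CellTiter-Glo luminescence after 48 h compound exposure at 37 degrees C of IDH1-knockdown HT-1080 cells in 5% FBS RPMI. %Activity scaled between DMSO wells and cell-free media wells, with curves fitted and assigned curve classes.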
DT40 TDP1 no CPT: qHTS for Inhibitors of human tyrosyl-DNA phosphodiesterase 1 (TDP1): qHTS in cells in absence of CPT | actives 15% (n = 420,000) | Potency, µM (titrated, usually from 46.2 µM), for inactives: at the highest dose activity change, negative = growth inhibition, usual class: inhibitors | DT40 Tdp1-/- hTDP1 cells, no CPT, ATP luminescence, 48 h; also: % is scaled to controls: 0 for no effect and ±100 for the full control effect; nearly all actives have a fitted effect of over 55% in size
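Readout: luminescence from CellTiter-Glo after 30 min in the dark at RT. Cells: DT40 Tdp1-/- with stable hTDP1, 400/well. Exposure: compounds alone, ≥48 hr, 37 °C.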
HepG2 tox: qHTS for Inhibitors of TGF-b: Cytotox Counterscreen; HepG2 CAGA-GFP viability, ATP luminescence, 18 h; Potency, µM (series often up to 46.1 µM), inactives show at the highest dose activity change, negative = cytotoxicity, most hits filed as cytotoxic; actives 0.76% (n = 410,000)
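CellTiter-Glo luminescence gave cytotoxicity after 18 hours at 37 degrees C. The cells were HepG2 CAGA-GFP in 1% FBS DMEM, stimulated with 500 pg/mL TGF-beta after compound addition. %Activity was normalised to no-cell wells (complete cell-killing) and DMSO (no toxicity), and curves were fitted and classified.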
TDP1 cell CPT: qHTS for Inhibitors of human tyrosyl-DNA phosphodiesterase 1 (TDP1): qHTS in cells in presence of CPT. AID 686979, 2013. chicken DT40 Tdp1-/-;hTDP1 cells + 20 nM CPT, ATP luminescence, 48 h. Potency, µM (highest dose often 46.2 µM), inactives show at the highest dose activity change, negative = growth inhibition, actives largely listed as inhibitors. actives 12% (n = 420,000); also: % is scaled to controls: 0 for no effect and ±100 for the full control effect; nearly all actives have a fitted effect of over 55% in size
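Chicken DT40 Tdp1-/- cells stably complemented with human TDP1 were seeded at 400 cells/well in medium containing 20 nM camptothecin, exposed to pin-transferred compounds, and grown at 37 °C for at least 48 hr. Viability was read as ATP luminescence.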
TGFb inhibitor: qHTS for Inhibitors of TGF-b. HepG2 CAGA-GFP TGF-b/SMAD3 reporter, GFP fluorescence, 18 h; TGF-beta stimulated, 500 pg/mL final. Potency, µM (series often up to 46.1 µM), for the others: at the highest dose activity, negative = inhibition, usual class: inhibitors. actives 1.2% (n = 410,000). AID 588855, 2011; also: % is scaled to controls: 0 for no effect and ±100 for the full control effect; nearly all actives have a fitted effect of over 65% in size
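Inhibition of TGF-beta-driven CAGA-GFP reporter expression in HEPG2 cells is measured by cellular GFP fluorescence after 18 h stimulation with 500 pg/mL recombinant TGF-beta in 1% FBS medium at 37 degrees C.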
* hit, by the source's call; ? = inconclusive; nt = no result given; [ ] = another dose, or the depositor's remark. Shown are actives, neighbours in structure and some others; about 17% of the full set was active somewhere. Calls follow the shape of the dose curve; as a rule, active = well fitted curve in the direction sought with a large enough effect; inconclusive = small, poorly fitted or top-dose-only effect, or another doubt; inactive = no such curve, though single readings can be large; an effect the other way counts as inactive or inconclusive. Potency is read from the fitted curve at half-maximal effect.

SMILES | HT1080-NT tox | HT1080 IDH1KD tx | DT40 TDP1 no CPT | HepG2 tox | TDP1 cell CPT | TGFb inhibitor
CCCCn1c(N)c(N(CC)C(=O)c2cnc(C)cn2)c(=O)[nH]c1=O | 3.0% | 0.0% | -1.2% | 3.3% | -4.4% | -5.2%
COc1cc([N+](=O)[O-])ccc1NC(=O)CSc1nccn1C | 0.6% | 0.6% | -3.8% | 0.5% | 16.7% | 2.0%
O=C(Nc1ccccc1N1CCCCC1)c1ccc(Cl)c([N+](=O)[O-])c1 | ? | ? | 18.4µM* | 0.0% | ? | 0.0%
COC(=O)[C@]1(Cc2ccccc2)N[C@H](CN(C)C(=O)Nc2ccc(Cl)cc2)[C@@H]2C(=O)N(Cc3ccccc3)C(=O)[C@@H]21 | -3.4% | -1.3% | ? | -29.2% | 20.6µM* | ?
COC(=O)[C@@H]1CCCN1C(=O)c1cc(NC(=O)c2ccccc2)cc2ncn(C3CCCC3)c12 | nt | nt | -23.5% | nt | -21.5% | nt
COc1ccccc1Cn1c(=S)[nH]c2cc(C(=O)NCCCN3CCOCC3)ccc2c1=O | 16.4µM* | ? | ? | -21.4% | ? | -1.3%
CCCCN1CNC(=S)N(c2ccc(C(=O)OCC)cc2)C1 | 10.4% | 7.7% | ? | 2.8% | -22.2% | -3.8%
CCN(C(=O)COC(=O)c1ccccc1NCc1ccco1)c1c(N)n(Cc2ccccc2)c(=O)[nH]c1=O | -5.8% | -10.8% | ? | -0.2% | ? | ?
S=c1c2c(nc3nc[nH]n13)CCC2 | -7.3% | -3.8% | 20.6µM* | -63.8% | ? | 10µM*
CC1=CC(C)(C)N(S(=O)(=O)c2ccc(C)cc2)c2ccccc21 | 6.31µM* | ? | 18.4µM* | -35.5% | 11.6µM* | ?
Fc1cccc(Nc2nc(-c3ccncc3)nc3ccccc23)c1 | -17.8% | -21.3% | nt | -44.5% | nt | 7.6%
O=C(NC1CCCCC1)C(c1ccc(F)cc1)N(CCc1ccccc1)C(=O)CN1C(=O)c2ccccc2S1(=O)=O (stereo unspecified) | ? | ? | 5.8µM* | 11.9% | 3.66µM* | 1.2%
COc1ccc(-n2nnnc2C(CCc2ccccc2)N2CCN(C/C=C/c3ccccc3)CC2)cc1 (stereo unspecified) | ? | ? | 16.4µM* | -5.7% | ? | -69.8%
COc1ccc(/C=C2/SC(=S)N(CCCC(=O)Nc3ccc(O)cc3)C2=O)cc1OC | -25.7% | -16.3% | 14.6µM* | -14.2% | ? | -12.6%
c1cnc2c(-c3ccc4nccn4c3)cccc2c1 | 3.9% | 28.6% | -13.0% | -67.4% | -14.3% | -1.0%
COc1ccc(/C=C/C(=O)N2CCc3c(cnc(C)c3CNS(=O)(=O)c3cccs3)C2)cc1 | nt | nt | ? | nt | 0.2%[9.04 µM] | nt
CCOC(=O)[C@]12CCCC=C1N(Cc1ccc3c(c1)OCO3)C(=O)[C@H](CC(=O)N1CCCCC1)C2 | 3.4% | 4.9% | 14.6µM* | nt | 13µM* | nt
Cc1ccccc1N1CC(c2nc3ccccc3n2CCC2CCCCC2)CC1=O (stereo unspecified) | nt | nt | 10.3µM* | -102.8% | 13µM* | ?
Nc1nc(Cl)nc2ncn(Cc3ccccc3)c12 | -11.3% | -7.1% | -27.3% | 18.4% | 1.0% | -10.3%
CCOC(=O)C1(Cc2cccc(OC)c2)CCN(CCO)CC1 | 6.1% | 3.6% | 0.1% | 0.7% | 1.1% | 12.5%
N#CC(C#N)=NNc1ccc(S(=O)(=O)N2CCCCC2)cc1 | -3.7% | -9.4% | 16.4µM* | -44.2% | ? | 7.94µM*
CCOC(=O)c1c(N)n(-c2ccccc2CC)c2nc3ccccc3nc12 | nt | nt | nt | -2.3% | nt | 39.5%
COC(=O)N1CCCCC1c1cc(C(=O)NCc2ccc(Cl)c(Cl)c2)no1 (stereo unspecified) | -9.0% | -20.9% | ? | -15.5% | ? | -5.7%
CCOC(=O)/C(C#N)=C/c1c(N2CCN(c3ccc(OC)cc3)CC2)nc2c(C)cccn2c1=O | -4.9% | 1.1% | ? | -4.0% | ? | 3.3%
COC(=O)c1ccc(OCC2c3cc(OC)c(OC)cc3CCN2C(=O)Cc2ccc(OC)cc2)cc1 (stereo unspecified) | nt | nt | 20.6µM* | -19.3% | ? | 1.2%
SMILES | HT1080-NT tox | HT1080 IDH1KD tx | DT40 TDP1 no CPT | HepG2 tox | TDP1 cell CPT | TGFb inhibitor
Cc1cc(SCC(=O)N/N=C/c2ccc(O)c(O)c2)c(C)cc1Br | -28.3% | ? | 16.4µM* | -31.7% | 20.6µM* | 0.3%
Cc1ccc(NC(=O)CCc2nc3cccnc3n2-c2ccccc2)cc1 | nt | nt | ? | -13.9% | ? | -2.0%
O=C(NNC(=O)c1cc(-c2ccccc2)nc2ccccc12)Nc1cccc(Cl)c1 | 18.4µM* | ? | 20.6µM* | -34.1% | ? | ?
CCOc1ccccc1N(CC(=O)N1CCC(C)CC1)S(=O)(=O)c1ccc(C)cc1 | -6.0% | -17.4% | 14.6µM* | -8.9% | 9.2µM* | 1.9%
CC(C)Sc1ncc(Cl)c(C(=O)N(Cc2ccc(F)cc2)C2CCS(=O)(=O)C2)n1 (stereo unspecified) | nt | nt | 23.1µM* | -16.2% | ? | -29.0%
Cc1ccc(CC(=O)NO)cc1 | -2.0% | 18.9% | -15.7% | nt | ? | nt
CCOC(=O)c1sc2ccccc2c1S(=O)(=O)Nc1ccc(CC)cc1 | nt | nt | 23.1µM* | -38.4% | ? | ?
CN1CCN(CCCNC(=O)c2ccc(/C=C3\Sc4ccccc4N(Cc4ccccc4F)C3=O)cc2)CC1 | 23.1µM* | ? | ? | -34.1% | ? | ?
O=C1NC[C@H](Cc2ccccc2)N(C[C@@H]2CCCN2C[C@H](Cc2ccc(O)cc2)N2C[C@H](Cc3ccc(O)cc3)N(CCc3ccccc3)C(=O)C2=O)C1=O | -3.7% | 7.2% | -5.2% | nt | 3.2% | nt
COc1ccc(Nc2nc(-c3ccccc3)nc3ccccc23)c(OC)c1 | -1.1% | -26.5% | 20.6µM* | -22.1% | ? | -17.2%
O=C(NCCCN1CCOCC1)c1cnn(-c2ncc3c(n2)-c2ccccc2CC3)c1C1CC1 | nt | nt | -15.3% | nt | -2.0%[9.04 µM] | nt
COc1cc(S(=O)(=O)N2CCOCC2)ccc1NC(=O)COC(=O)CC12CC3CC(CC(C3)C1)C2 | -4.3% | -15.9% | 18.4µM* | 7.9% | ? | ?
